Assay outcomes: PubChem, several laboratories
Sampled rows, rich in hits. Any-hit rate of the full collection: about 12%.
m-calpain inh = inhibitors of pig calpain II; purified calpain II, fluorogenic peptide substrate, 30 min; inhibition, % at 16 µM; actives 0.37% (n = 220,000);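 active means inhibition above about 50%, limit read from the data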
L major viab = inhibitors of Leishmania major promastigote growth; Leishmania major promastigotes, resazurin fluorescence viability; inhibition, % at 10 µM; actives 9% (n = 200,000); in the data active means inhibition above about 50%;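 further: promastigotes grown with compound for 44 hours at 28 °C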
WT yeast gro inh = growth inhibition of WT yeast, mitochondrial fusion screen; mitochondrial fusion phenotypic screen, WT strain; inhibition, % at 10 µM; actives 2.1% (n = 190,000); in the data active means inhibition above about 58%; tested in S. cerevisiae
ROMK mod = human ROMK K+ channel modulation, primary screen; P48048; Tet-inducible ROMK, thallium flux fluorescence; actives lie on both sides; B-score at 10 µM; actives 2% (n = 130,000); AID 1918;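 active means signal ratio slope over the read window, or its plate-corrected B-score, at least 3 SD from the plate mean, either direction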;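 further: B-score of the F/F0 ratio slope over 7 to 12 s after thallium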
Target sequence (P48048 whole entry, looked up): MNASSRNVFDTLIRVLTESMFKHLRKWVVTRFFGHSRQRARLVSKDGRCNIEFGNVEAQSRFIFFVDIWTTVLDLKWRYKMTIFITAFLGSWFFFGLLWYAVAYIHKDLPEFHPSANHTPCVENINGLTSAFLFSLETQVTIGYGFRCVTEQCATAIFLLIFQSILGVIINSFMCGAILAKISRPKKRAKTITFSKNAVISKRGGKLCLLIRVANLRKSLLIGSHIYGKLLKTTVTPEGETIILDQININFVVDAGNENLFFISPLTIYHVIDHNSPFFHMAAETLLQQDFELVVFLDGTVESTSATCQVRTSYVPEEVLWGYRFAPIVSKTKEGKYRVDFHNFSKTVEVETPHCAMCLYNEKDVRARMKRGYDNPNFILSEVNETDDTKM
KCC2 mod = modulators of human KCC2 chloride dependent transport; B-score of Tl+ flux slope (higher = more flux/activation; lower = inhibition) at 10 µM; Q9H2X9; KCC2 cells, thallium flux FluoZin-2 fluorescence; actives 2.2% (n = 190,000); AID 1456;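 active means thallium flux slope and its plate-corrected score both differing from the plate sample mean at a set confidence after two filtering rounds, in either direction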;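 further: slope of fluorescence scaled to starting intensity during 10 to 20 s after thallium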
ROMK hit retest = human ROMK channel modulation, retest confirmation; shares compounds with ROMK mod; ROMK thallium flux, fluorescence ratio; hits give low values; normalized thallium flux (F/F0 slope) at 10 µM; actives 54% (n = 3,000);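 active means Flux at 10 µM at least 3 SD below or above vehicle control mean in one or both replicates; inconclusive means no clear call, values can overlap the other calls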
An asterisk follows results filed as active; i = inactive; u = inconclusive; x = not tested or not shown.

SMILES | m-calpain inh | L major viab | WT yeast gro inh | ROMK mod | KCC2 mod | ROMK hit retest
O=C(N/N=C/c1cc(Cl)cc([N+](=O)[O-])c1O)c1cc(-c2ccccn2)nc2ccccc12 | -93 | x | x | x | -1.7 | x
COc1ccc(N(CC(=O)Nc2ccccc2C(N)=O)S(=O)(=O)c2ccc(C)c([N+](=O)[O-])c2)cc1 | -33 | 25 | -4 | 0.31 | 0.12 | 0.067*
O=[N+]([O-])c1cc2c(cc1/C=N\NS(=O)(=O)c1ccccc1)OCO2 | -11 | 24 | -12 | x | x | x
Cc1ccc(NC(=S)NCc2cccs2)c(C)c1 | 16 | 16 | 17 | 0.02 | x | x
CCN1CCN(CCCNC(=O)c2ccc(/C=C3/Sc4ccccc4N(Cc4ccccc4F)C3=O)cc2)CC1 | -139 | 98* | 82 | -3.3* | -0.42 | 0.077
Cc1noc(NS(=O)(=O)c2ccc(N/C=C\C(=O)c3ccc(F)cc3)cc2)c1C | -8 | -8 | 4 | 3.9* | -0.071 | 0.083
Cc1ccc(C(=O)Nc2ccc(N3CCN(C)CC3)nc2)cc1 | 0 | -4 | 0 | 0.2 | -0.18 | x
N#C/C(=C\c1ccncc1)c1nc2c(s1)CCCC2 | -319 | 58* | 8 | -2* | 1.3 | 0.063*
N#C/C(=C\C1=C(N2CCOCC2)C(=C/c2cccc([N+](=O)[O-])c2)/CC1)C(=O)Nc1ccccc1F | 1 | -6 | 13 | -3.4* | -0.46 | 0.061*
Fc1ccc2[nH]c3c(N4CCN(c5ccccc5)CC4)ncnc3c2c1 | 5 | 22 | 27 | -0.48 | 0.095 | 0.076
CC(C)(C)CC(C)(C)NCC(O)COc1c(F)cc(Br)cc1F (centres undefined) | -14 | 100* | 27 | -3.2* | 0.79 | 0.054*
COCCNC(=O)/C(C#N)=C/c1cccc(NC(=O)c2ccccc2Cl)c1 | -18 | 30 | -10 | x | -0.24 | 0.047*
Cc1cc(Cl)ccc1OC(C)C(=O)Nc1ccccc1N1CCOCC1 (centres undefined) | 23 | 26 | 73* | x | -0.74 | u
COCCN1CCC(CNCc2cn[nH]c2-c2ccc(C)c(C)c2)C1 (centres undefined) | -2 | 3 | -10 | -0.2 | x | x
O=C(CCNS(=O)(=O)c1ccc(Br)cc1)NC1CCCCC1 | 33 | -5 | 25 | -0.43 | -1.1 | x
Cc1c(CCOC(=O)CC23CC4CC(CC(C4)C2)C3)sc[n+]1CC(=O)c1ccc(Br)cc1 | 10 | 33 | -7 | -6* | 0.86 | 0.045*
CCC(=O)N(C)CCc1cc2c(c(OC)c1/C=N/NC(=O)c1ccncc1)OCO2 | 15 | x | x | -2* | -0.75 | 0.072
Cc1ccc(NC(=O)C(=O)Nc2ccc(C)cn2)nc1 | -7 | -7 | 1 | 0.98 | 0.057 | x
O=C(CSc1nnc(Cc2cccs2)n1Cc1ccco1)Nc1ccc(Br)cc1 | 9 | 8 | x | -2.9* | -0.51 | u
N#CC1=C(N)Oc2c(ccc3cccnc23)C1c1ccccc1 (centres undefined) | 2 | x | x | x | -0.76 | x
O=C(COc1ccc(Cl)cc1Cl)c1ccc[nH]1 | 8 | x | x | x | -0.56 | x
COc1ccc(C)cc1N(C(=O)c1ccccc1F)c1nc2ccccc2s1 | 20 | 12 | 0 | -2.5* | -0.1 | 0.075
COc1ccc(OC)c(C2C(C(=O)c3ccccc3)=C(C)Nc3nc4ccccc4n32)c1 (centres undefined) | -6 | 79* | -7 | 2.5* | 0.014 | 0.068*
O=C(N/N=C/c1cn(-c2cccs2)nc1-c1ccccc1)c1ccccc1Br | -27 | 13 | 12 | x | 0.26 | x
COc1ccc(OCCCC(=O)NCCc2ccc(OC)c(OC)c2)cc1 | 27 | -4 | 9 | 0.58 | 0.46 | x
SMILES | m-calpain inh | L major viab | WT yeast gro inh | ROMK mod | KCC2 mod | ROMK hit retest
CCSCCOC(=O)C1=C(C)NC(=O)NC1c1cc(OC)ccc1OC (centres undefined) | -11 | 3 | 3 | x | x | x
Cc1cc(C(=O)N2CCN(c3ccccn3)CC2)no1 | -16 | -5 | 7 | x | 0.21 | x
CC(C)CC(=O)N1CC(C)N(C(=O)CC(C)C)CC1C (centres undefined) | -17 | -4 | -5 | 1.1 | 0.29 | x
O=[N+]([O-])c1cc(S(=O)(=O)N2CCCCCC2)ccc1Cl | 18 | 27 | -3 | -3.9* | 0.053 | 0.064*
Cc1oc(-c2ccccc2F)nc1CN1CCC(C(=O)NCCC2=CCCCC2)CC1 | -6 | 28 | 98* | -5.4* | -0.92 | 0.056*
CC(NC(=O)c1ccccc1F)c1ccccc1 (centres undefined) | -7 | x | x | x | 0.24 | x
Cc1ccc(S(=O)(=O)N2CCN(Cc3ccsc3)CC2)cc1 | -28 | 0 | -4 | 0.0045 | -0.82 | x
COc1ccc(CCNC(=O)c2ccc(SC)cc2OC)cc1 | 29 | 14 | 8 | 0.23 | -1.1 | x
CCOc1ccc(/C=C/C(=O)c2ccc(-c3ccccc3)cc2)cc1 | 0 | -4 | -14 | 1.1 | 0.8 | x
Cc1cc(/C=C2\SC(=Nc3ccc(F)cc3)NC2=O)c(C)n1-c1ccc(S(N)(=O)=O)cc1 | -155 | 57* | -1 | 3.3* | -0.2 | 0.085
CCn1ccnc1CN(C)Cc1nc(-c2ccccc2)no1 | 0 | -4 | 4 | 1.3 | -0.36 | x
O=C(COc1cc(Cl)c(Cl)cc1Cl)N1CCN(c2ccccn2)CC1 | 7 | 3 | 2 | -3* | 0.036 | 0.066*
CCN(CC)c1ccc(/C=C2\CCC(/C=N/NC(=O)c3ccc(=O)n(C)c3)=C2N2CCOCC2)cc1 | -26 | 10 | -12 | x | -1.6 | 0.053*
O=S(=O)(c1ccc(Br)cc1)n1c(Cc2ccccc2)nc2ccccc21 | -3 | -2 | -12 | x | 0.62 | x
COc1ccccc1-c1cc(SC)c(C#N)c(=O)o1 | -24 | -2 | -5 | -2.2 | -0.012 | x
COc1cc(OC)cc(C(=O)N[C@H](C(=O)Nc2ccccc2N2CCOCC2)C(C)C)c1 | 2 | 0 | -9 | 1.2 | 0.21 | x
O=C(c1ccco1)N1CCN(C(=O)N2c3ccccc3Sc3ccccc32)CC1 | 4 | 7 | 52 | -3* | -1.7 | 0.073
O=C(Nc1cnn(Cc2c(Cl)cccc2Cl)c1)C(c1ccccc1)c1ccccc1 | -24 | 24 | 5 | -0.41 | -0.92 | x
O=C(c1cnsn1)N1CCN(c2ccccn2)CC1 | -9 | -5 | -2 | 1.6* | x | 0.073
O=C(c1ccc(CNc2c(N3CCCC3)c(=O)c2=O)cc1)N1CCN(C2CCCCC2)CC1 | 13 | -4 | -2 | 3.7* | 1.2 | 0.085
COc1ccc(OC)c(C(=O)c2coc3ccc(OCC(=O)O)cc23)c1 | -66 | 1 | 2 | 2.8* | x | 0.07
O=C(COc1ccc(Cl)cc1Cl)NCc1ccco1 | 27 | -4 | -28 | -0.55 | x | x
Nc1nnc(Cc2ccc(Cl)c(Cl)c2)s1 | -4 | -6 | 0 | -0.98 | -1.4 | x
O=[N+]([O-])c1ccc(NCCNCCOc2nonc2-c2ccccc2)c([N+](=O)[O-])c1 | 39 | 11 | 38 | 0.082 | 0.16 | x
N#Cc1ccsc1NC(=O)CN1CCOCC1 | 3 | x | x | x | -0.31 | x
O=C1CC(N2CCN(c3ncccn3)CC2)C(=O)N1CCc1ccccc1 (centres undefined) | 15 | -4 | -10 | -0.016 | -0.42 | x
